According to the supplement of paper PMC6555819:

What was measured:
Assay in all cases: PBM binding z-score (relative to random genomic background probes); higher = stronger binding; sequences stand for … in GC…GCGATTGACAGCGTAGAATGAAGG
[1] = system: FXR:RXRa (NR concentration 270 nM, RXRa partner concentration 90 nM)
Outline: (§1)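 Each nuclear receptor dimer, without ligand, was incubated for 1 h on custom Agilent 4×180K protein-binding microarrays. Binding was detected with antibodies against each partner (one per run), and scanned fluorescence was regression-normalized. The binding z-scores are referenced to random human genomic background probes.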

[2] = system: LXRa:RXRa (NR concentration 270 nM, RXRa partner concentration 90 nM)
Outline: as §1

[3] = system: LXRa homodimer (NR concentration 270 nM)
Outline: as §1

[4] = system: LXRb:RXRa (NR concentration 270 nM, RXRa partner concentration 90 nM)
Outline: as §1

[5] = system: LXRb homodimer (NR concentration 270 nM)
Outline: as §1

[6] = system: PPARa:RXRa (NR concentration 270 nM, RXRa partner concentration 90 nM)
Outline: as §1

[7] = system: PPARg:RXRa (NR concentration 180 nM, RXRa partner concentration 90 nM)
Outline: as §1

[8] = system: PPARg:RXRa 270nM:90nM, anti-RXR (NR concentration 270 nM, RXRa partner concentration 90 nM)
Outline: as §1

[9] = system: PPARg:RXRa 30nM:10nM, anti-RXR (NR concentration 30 nM, RXRa partner concentration 10 nM)
Outline: as §1

[10] = system: PPARg:RXRa 90nM:30nM, anti-RXR (NR concentration 90 nM, RXRa partner concentration 30 nM)
Outline: as §1

[11] = system: PPARg:RXRa DBDmut IVT, anti-RXR (DBD mutation: RXRa K156A/R161A, NR concentration 270 nM, RXRa partner concentration 90 nM)
Outline: as §1

[12] = system: PPARg:RXRa IVT, anti-PPARg (NR concentration 270 nM, RXRa partner concentration 90 nM)
Outline: as §1

[13] = system: PPARg DBDmut:RXRa IVT, anti-PPARg (DBD mutation: PPARg1 K132A/R137A, NR concentration 270 nM, RXRa partner concentration 90 nM)
Outline: as §1

[14] = system: PPARg DBDmut IVT, anti-PPARg (DBD mutation: PPARg1 K132A/R137A, NR concentration 270 nM)
Outline: as §1

[15] = system: PPARg homodimer (NR concentration 180 nM)
Outline: as §1

[16] = system: PXR:RXRa (NR concentration 270 nM, RXRa partner concentration 90 nM)
Outline: as §1

[17] = system: PXR homodimer (NR concentration 270 nM)
Outline: as §1

[18] = system: RARa:RXR (NR concentration 270 nM, RXRa partner concentration 90 nM)
Outline: as §1

[19] = system: RARa homodimer (NR concentration 270 nM)
Outline: as §1

[20] = system: RARb:RXRa (NR concentration 270 nM, RXRa partner concentration 90 nM)
Outline: as §1

Sequence | PBM binding z-score [1] | PBM binding z-score [2] | PBM binding z-score [3] | PBM binding z-score [4] | PBM binding z-score [5] | PBM binding z-score [6] | PBM binding z-score [7] | PBM binding z-score [8] | PBM binding z-score [9] | PBM binding z-score [10] | PBM binding z-score [11] | PBM binding z-score [12] | PBM binding z-score [13] | PBM binding z-score [14] | PBM binding z-score [15] | PBM binding z-score [16] | PBM binding z-score [17] | PBM binding z-score [18] | PBM binding z-score [19] | PBM binding z-score [20]
CAAACTAGGTCACGAACGGTCAAAGTCGAATGAC | 5.85 | 7.42 | 4.34 | 5.78 | 1.18 | 5.62 | 9.57 | 8.01 | 5.99 | 7.93 | 8.77 | 9.13 | 8.12 | 6.44 | 4.03 | 3.71 | 0.663 | 4.05 | 2.03 | 4.7
ACTTACGGGTCCACGAGGTTATAGCACGCGTATA | 0.87 | 0.822 | 0.478 | 1.39 | 0.189 | 1.6 | 1.01 | 0.696 | 0.165 | 0.469 | 0.0725 | 0.67 | 0.473 | 0.278 | 0.407 | 1.48 | 1.01 | 1.8 | 0.384 | 1.15
CGTCCAAGGTCAGAGAGGACAGTGAATGCCGAGT | 4.64 | 3.42 | 0.241 | 2.28 | -0.021 | 3.85 | 2.24 | 2.75 | 0.355 | 1.59 | 2.32 | 2.3 | -0.223 | -1.03 | 2.09 | 3.22 | 4.69 | 2.69 | 0.425 | 4.64
CCGACTGGGGCAAAGTTACCATAACGCACAGCCA | -0.19 | -0.516 | -0.498 | -0.362 | -0.945 | 1.6 | 4.27 | 5 | 3.18 | 4.86 | 3.71 | 3.42 | -0.241 | -0.589 | 0.229 | -0.542 | -0.263 | -0.168 | -0.168 | 0.462
CTCGAAAGGTCGTGCTCAAGTGAGTATACCAAAC | 5.4 | 3.95 | 0.0272 | 3.51 | 0.363 | 4.73 | 2.57 | 3.77 | 0.732 | 2.35 | 0.992 | 1.58 | 1.46 | 0.784 | 1.8 | 3.15 | 0.371 | 3.74 | -0.14 | 3.97
TCTATTAGTTGATCAGGGCAACCGAAACAGCGGA | 0.646 | 0.456 | 0.302 | 0.505 | 0.641 | 0.282 | 0.218 | 2.02 | 3.78 | 2.67 | 2.16 | 0.972 | 0.672 | 0.797 | 0.546 | 0.5 | 0.292 | 0.362 | 0.492 | 0.954
CCAGACAGGTGAAATGTAACTCAGTCTGGTACGC | 0.0255 | -0.0223 | -0.367 | 0.217 | 0.0964 | 0.949 | 1.12 | 1.5 | 0.324 | 1.07 | 1.56 | 0.99 | -0.289 | -0.0118 | 0.686 | 0.0204 | -0.634 | 0.296 | 0.296 | 0.614
